Bioassay records deposited in PubChem by National Center for Advancing Translational Sciences (NCATS).
Rows were chosen to be rich in hits. Some 21% of all compounds tested hit in one or more screens of this group.
AMA1-RON2 inh: inhibitors of Plasmodium falciparum AMA1-RON2 interaction | AlphaScreen AMA1-biotinylated RON2 peptide binding | Potency, µM (doses to about 58.2 µM), for the others: at the highest dose activity change, negative = inhibition, actives largely listed as inhibitors | 360,000 tested, 0.2% active;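 further: potency means the concentration at half of the fitted maximal effect; 0% = vehicle wells and -100% = peptide control; nearly all actives have a fitted effect of over 45% in size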
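AMA1 (3D7) with his tag at 25 nM final met compounds first, then biotinylated RON2 peptide at 25 nM; detection used donor plus acceptor beads, 10 µg/mL apiece, read by AlphaScreen after 30 min at room temperature.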
HCV inhibitor: HCV inhibition; Potency, µM (top dose mostly 41.8 µM), without a hit: at the highest dose activity change, negative = inhibition, most hits filed as inhibitors; Huh7.5.1 HCVcc-Cre infection, luciferase reporter, 44 h; 340,000 tested, 3.4% active; further: potency means the concentration at half of the fitted maximal effect; on the % scale 0 is the no-effect control and ±100 the full control effect
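1,000 cells/well; 4 h culture; + compound; + HCVcc-Cre (~0.5 moi); 44 h; luciferase substrate, RT 15 min; read 15 sec.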
Pf growth 48h: inhibits P. falciparum growth in the first generation, 48 h | AID 504832 | P. falciparum luciferase growth in erythrocytes, 48 h | 310,000 tested, 5.9% active | Potency, µM (doses to about 28.7 µM), for the others: at the highest dose activity change, negative = inhibition, hits mostly inhibitors; further: potency means the concentration at half of the fitted maximal effect; on the % scale 0 is the no-effect control and ±100 the full control effect
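Luciferase-expressing parasites in RBCs, 2% Hct / 0.1% parasitemia final; RPMI 1640 + 0.5% Albumax; 37 C, 5% CO2, one generation; luminescence read-out, lower signal = inhibition.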
Pf growth 96h: P. falciparum growth inhibition at 96 hour, primary screen for plastid delayed-death inhibitors; P. falciparum luciferase reporter growth, 96 h; Potency, µM (titrated, usually from 28.7 µM), without a hit: at the highest dose activity change, negative = inhibition, usual class: inhibitors; 320,000 tested, 6.9% active; further: potency means the concentration at half of the fitted maximal effect; on the % scale 0 is the no-effect control and ±100 the full control effect
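Erythrocytes infected with luciferase-expressing P. falciparum were dispensed at 2% hematocrit and 0.05% parasitemia (final), then incubated with compounds 96 hours at 37 C in 5% CO2. Luminescence after detection reagent addition reported growth.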
Cycloheximide cs: counter-screen hit for Shiga toxin inhibitors, cycloheximide; cell reporter, cycloheximide protein synthesis inhibition counterscreen; max response, %; 300,000 tested, 12% active; AID 2314; in the data active means max response mostly above about 13%, no sharp cut-off; inactive means mostly below about 14%; further: read at 38.3 µM for the half of the compounds with a filed dose; 0% is about no effect
Shiga inhibitor: blocks Shiga toxin action in Vero cells. inhibition, % at 38.7 µM. AID 2315. Vero cells, Shiga toxin protein synthesis inhibition reporter. 290,000 tested, 9.2% active; in the data active means inhibition mostly above about 28%, no sharp cut-off; inactive means mostly below about 43%; further: 0% is about no effect
Numbers without * were called inactive; ? = inconclusive; . = not tested or not shown; [ ] = remark or other dose. Unless noted, the call rests on the fitted dose curve; in most records, active means well fitted curve in the direction sought with a large enough effect; inconclusive means small, poorly fitted or top-dose-only effect, or another doubt; inactive means no such curve, though single readings can be large; an effect the other way counts as inactive or inconclusive.

SMILES | AMA1-RON2 inh | HCV inhibitor | Pf growth 48h | Pf growth 96h | Cycloheximide cs | Shiga inhibitor
Cc1ccc(C(=O)Nc2ccc(NC(=O)c3ccco3)c(C)c2)cc1 | 10% | -29% | 77% | 3% | 31* | 49*
CC(C)N(C(=O)N1CCN(c2ccnc3cc(Cl)ccc23)CC1)C(C)C | -4% | ? | 8.3µM* | 8.3µM* | 0 | -15
COC(=O)c1ccccc1OCC(=O)NC1CCCCC1 | 16% | ? | 19% | . | 27* | 132*
C=CCOC(=O)C1=C(C)NC(SC)=C(C#N)C1c1ccc(OCC)cc1 (stereo unspecified) | -5% | -8% | 8.3µM* | 12µM* | -8 | -6
O=[N+]([O-])c1ccccc1OCCOc1ccccc1[N+](=O)[O-] | 7% | ? | 98% | 148% | 18* | 50*
CCCCN(CCO)c1ncnc2sc(-c3ccccc3)cc12 | 12% | 18µM* | . | -3% | -4 | -2
Cc1cc(NC(=O)CCC(=O)N(c2ccccc2)C(C(=O)NC2CCCC2)c2ccc(F)cc2)no1 (stereo unspecified) | -3% | 1% | -14% | ? | -2 | -9
O=C(COc1ccc(Br)cc1)Nc1ccccc1N1CCCC1 | -16% | -28% | -29%[5.75 µM] | ? | -5 | 3
COc1ccc(N2CCN(C(=O)c3cccc(N4C(=O)C5C6C=CC(C6)C5C4=O)c3)CC2)cc1 (stereo unspecified) | 2% | 4% | 10µM* | 61% | 1 | -4
CCC(C)[C@@H]1NC(=O)N(CCCN2CCCC2=O)C1=O (stereo partly specified) | -5% | 17% | -6% | 9% | 0 | -7
COc1ccc(NC(C)=O)cc1CNC(=O)CN1CCOCC1 | -5% | 7% | 0% | 106% | -1 | -9
O=C(N[C@@H]1CC[C@@H](CCn2cc(-c3ccccc3)nn2)O[C@@H]1CO)c1cnccn1 | 3% | . | . | . | . | .
O=C(C1CC(c2ccc(Cl)c(Cl)c2)=NO1)N1CCC2(CC1)OCCO2 (stereo unspecified) | 7% | -18% | 107% | 22% | 28* | 117*
COc1cc(C)c(CNc2cccc(C)c2)cc1C | -30% | 0% | . | -21% | 6 | 6
Clc1ccc2c(N3CCNCC3)ccnc2c1 | -5% | 0% | ? | . | -3 | -8
Cc1ccc(-n2c(-c3ccccc3)c[n+]3c2CCC3)cc1 | -12% | -29% | 1µM* | 0.74µM* | 3 | -8
C#CCN1CCc2onc(-c3ccc(Br)cc3)c2C1=O | -1% | . | . | . | . | .
Cc1ccc(O)c(NC(=O)c2ccco2)c1 | -5% | 7% | 44% | . | 36* | 56*
CN(C)S(=O)(=O)c1ccc(Cl)c(C(=O)OCC(=O)c2ccco2)c1 | 10% | 7% | . | . | . | .
CN(C(=O)CSCC(=O)Nc1ccc(Cl)cc1)C1CCCCC1 | 2% | 7% | . | . | . | .
CCO[C@@H]1OC(C(=O)NCc2ccccc2)=C[C@H](c2ccc(C(F)(F)F)cc2)[C@H]1CCCO | 25% | -11% | 4.7µM* | 8.3µM* | -1 | -5
COc1ccc(/C=N/NC(=O)c2ccn[nH]2)cc1Cn1cc([N+](=O)[O-])cn1 | 19% | 6% | 19% | 16% | 23* | 59*
O=C(CSC(=S)N1CCCC1)N/N=C/c1c(O)[nH]c(=S)[nH]c1=O | 4% | 13% | . | . | . | .
Cc1nc2ccc(NC(=O)c3cccs3)cc2c(=O)n1Cc1ccc(Cl)cc1 | -6% | ? | ? | 3.3µM* | 0 | -3
CN(C(=O)CCN1C(=O)c2ccccc2C1=O)c1ccccc1 | -5% | 2% | 3% | 14% | 3 | -12
SMILES | AMA1-RON2 inh | HCV inhibitor | Pf growth 48h | Pf growth 96h | Cycloheximide cs | Shiga inhibitor
Cn1c(=O)cc(SCC(=O)NCCC2=CCCCC2)c2ccc(Cl)cc21 | -1% | 8% | -7% | 15µM* | -4 | -9
Cc1cc(C)c(NC(=O)CN2C(=O)NC3(CCc4ccccc43)C2=O)c(Cl)c1 (stereo unspecified) | 3% | -12% | . | . | . | .
COc1ccc(NC(=O)C2C3CCC(O3)C2C(=O)O)c(OC)c1 (stereo unspecified) | -5% | -4% | -3% | ? | 29* | 37
COC(=O)c1ccc(CNC(=O)c2ccccc2C(=O)NCC2(CBr)OCCO2)cc1 | 0% | . | . | . | . | .
Cc1nc(-c2ccccc2)c(-c2ccncc2)o1 | . | . | . | . | -2 | -10
Cc1ccc(SCC(=O)NC2CCS(=O)(=O)C2)cc1 (stereo unspecified) | -2% | -3% | 40% | 42% | -5 | 14
COc1ccc(C/C(C)=N\NC(=O)c2c[nH]c3ccccc23)cc1OC | 42% | 18% | 0% | 8% | 29* | 71*
COc1ccc(Br)cc1CN1CCN(CCO)CC1 | 1% | . | 12% | -20% | -3 | 18
Cc1cccc(N2CCN(S(=O)(=O)c3cccc4nonc34)CC2)c1C | ? | 1% | -13% | 2.9µM* | -5 | -13
O=C(O)c1ccccc1N/N=C\c1ccnc2ccccc12 | -8% | 6% | 181% | 186% | 28* | 43
Cc1ccsc1C(=O)N1CCC1(C)C(=O)NCCC#N (stereo unspecified) | -6% | . | . | . | . | .
Fc1ccccc1Cc1noc(CN2CCC(OCc3cccnc3)CC2)n1 | -8% | ? | 47% | 43% | 22* | 59*
OCc1nc2ccccc2n1Cc1c(F)cccc1Cl | -7% | 2% | -2% | 2% | -2 | -17
COc1ccc(C(=O)Nc2ccc(NC(C)=O)cc2)cc1S(=O)(=O)N1CCCCC1C (stereo unspecified) | -10% | ? | ? | ? | . | .
O=C(/C=C\c1ccccc1)Oc1cccc2cccnc12 | 126% | ? | ? | 5.9µM* | 21* | 26
O=C(NC1CCCN(Cc2ccccc2F)C1)c1cccs1 (stereo unspecified) | -12% | 10% | -7% | 7% | -1 | -9
N#CC1(NC(=O)CSc2nc3ccc([N+](=O)[O-])cc3s2)CCCCC1 | -22% | ? | 5.2µM* | ? | . | .
O=C(COc1cccc(C(F)(F)F)c1)Nc1ccc(S(=O)(=O)N2CCCC2)cc1 | -10% | 11µM* | ? | 20% | 1 | -4
CN(C)c1nc(Cl)nc(N(C#N)CCOc2ccccc2)n1 | 5% | ? | ? | 141% | -3 | -12
O=[N+]([O-])c1ccc(/C=N/Nc2nc(N3CCCCC3)nc(N3CCCCC3)n2)cc1 | -4% | ? | ? | 4% | -1 | -4
CC1(C)OC(=O)N(NCc2ccccc2)C1(C)O (stereo unspecified) | 0% | -11% | 1% | 7% | -6 | -6
O=C(/C=C/c1ccc2c(c1)OCO2)Nc1nc2ccccc2s1 | 18% | -5% | 324% | -10% | 41* | 62*
